The source of these data is PubChem BioAssay (NCI).

Compounds without any hit were thinned out: in the full panel of roughly 83,000, 20% have a hit.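 Testing used 96-well plates and a 48-hour single-concentration exposure. Example: -40 means 40% of the starting cells died.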 Values without a mark were called inactive. Active and inactive are the calls of the source. The calls were made as follows: active = growth percent below 10; inactive = the rest.

Some test systems named below: DU-145 prostate; K-562 leukemia; MALME-3M melanoma; MDA-MB-231 breast; RXF 393 renal; SF-268 CNS; SF-295 CNS; SF-539 CNS; UACC-257 melanoma; M14 melanoma; HCT-15 colon; HT29 colon; SNB-75 CNS; SNB-19 CNS; U251 CNS; PC-3 prostate; SK-MEL-5 melanoma; UACC-62 melanoma; LOX IMVI melanoma; SK-MEL-28 melanoma.
Common to all, as to experiment: NCI-60 one-dose screen, 48 h (100 = growth as untreated, 0 = no growth, -100 = all killed)
Holding throughout (settings): 10 µM

With `COc1cc(-c2nn(-c3cccc(NC(=O)NCCNS(=O)(=O)c4ccc(Cl)cc4)c3)cc2-c2ccncc2)ccc1Cl`, the growth with DU-145 prostate was 11.5%; in the test with K-562 leukemia, 2.85% (active); in the test on MALME-3M melanoma, 10.9%; in the test on MDA-MB-231 breast, -2.68% (active); with RXF 393 renal, -13.6% (active); with SF-268 CNS, 13.1%. Besides, the growth was -44.8% (active) in the test with SF-295 CNS; -38.5% (active) with SF-539 CNS; 33% in the test with UACC-257 melanoma; -24.7% (active) in the test with M14 melanoma; 26.5% with HCT-15 colon; -24.4% (active) in the test with HT29 colon. Besides, the growth in the test with SNB-75 CNS is 0.927% (active); in the test with SNB-19 CNS, 38.1%; in the test on U251 CNS, -0.109% (active); in the test with PC-3 prostate, 7.5% (active); in the test with SK-MEL-5 melanoma it was -74.6% (active); with UACC-62 melanoma, 25.6%. Further, the growth in the test with LOX IMVI melanoma was -0.864% (active); in the test on SK-MEL-28 melanoma it was 21.4%.

With `O=C1CSC(=S)N1/N=C/c1ccc(Cl)s1`, the growth is 109% with DU-145 prostate; 105% in the test with K-562 leukemia; 103% in the test on MALME-3M melanoma; 99.4% with MDA-MB-231 breast; 108% with RXF 393 renal; 91.9% with SF-268 CNS. Moreover, the growth in the test with SF-295 CNS was 100%; with SF-539 CNS, 95.1%; in the test with UACC-257 melanoma, 110%; with M14 melanoma, 107%; in the test on HCT-15 colon it was 97.9%; in the test on HT29 colon, 110%. Also, the growth is 111% in the test with SNB-75 CNS; 97.7% with SNB-19 CNS; 99.3% with U251 CNS; 98.1% with PC-3 prostate; 97% in the test on SK-MEL-5 melanoma; 100% in the test on UACC-62 melanoma. The growth in the test on LOX IMVI melanoma was 88.5%; with SK-MEL-28 melanoma, 107%.

`C=CCSC(CC)(CC)C(=O)NC`: the growth is 120% in the test with DU-145 prostate; 98.3% in the test with K-562 leukemia; 115% in the test on MALME-3M melanoma; 114% in the test with MDA-MB-231 breast; 107% with RXF 393 renal; 112% in the test with SF-268 CNS. For the same compound, the growth with SF-295 CNS was 105%; in the test on SF-539 CNS, 103%; with UACC-257 melanoma, 92.1%; in the test with M14 melanoma, 103%; with HCT-15 colon, 101%; in the test with HT29 colon, 87%. Besides, the growth in the test on SNB-75 CNS is 89.5%; with SNB-19 CNS it was 102%; in the test on U251 CNS, 101%; in the test with PC-3 prostate, 101%; in the test on SK-MEL-5 melanoma, 103%; in the test on UACC-62 melanoma it was 103%. Further, the growth with LOX IMVI melanoma is 100%; in the test on SK-MEL-28 melanoma, 110%.

With `O=C(CSc1nnc(-c2cccnc2SCc2ccccc2)o1)Nc1nc(Cl)cc(Cl)n1`, the growth in the test with DU-145 prostate is 107%; in the test with K-562 leukemia, 92.8%; with MALME-3M melanoma, 94%; with MDA-MB-231 breast, 92%; in the test with RXF 393 renal, 105%; in the test with SF-268 CNS it was 99.7%. Moreover, the growth is 96.8% in the test with SF-295 CNS; 101% in the test on SF-539 CNS; 113% with UACC-257 melanoma; 92% in the test on M14 melanoma; 106% with HCT-15 colon; 110% with HT29 colon. The growth in the test on SNB-75 CNS is 85.7%; in the test with SNB-19 CNS, 106%; in the test with U251 CNS, 106%; with PC-3 prostate it was 94.5%; in the test on SK-MEL-5 melanoma it was 101%; with UACC-62 melanoma, 101%. For the same compound, the results for the growth with LOX IMVI melanoma and in the test on SK-MEL-28 melanoma were 94.9% and 113%, respectively.

`CS(=O)(=O)c1nccc(-c2c(-c3cccc(OCc4ccc(F)cc4)c3)nc3sccn23)n1`: the growth was -53.8% (active) in the test on DU-145 prostate; 47.3% with K-562 leukemia; 60.4% in the test with MALME-3M melanoma; 77.5% in the test with MDA-MB-231 breast; 79.6% in the test on RXF 393 renal; 90.2% with SF-268 CNS. In addition, the growth with SF-295 CNS is 105%; in the test on SF-539 CNS it was 104%; with UACC-257 melanoma it was 17%; in the test on M14 melanoma, 71.2%; in the test with HCT-15 colon, 59.2%; with HT29 colon, 82.9%. The growth with SNB-75 CNS was 95.9%; in the test on SNB-19 CNS it was 83.2%; in the test with U251 CNS, 96.6%; with PC-3 prostate, 59.3%; with SK-MEL-5 melanoma, 5.39% (active); in the test on UACC-62 melanoma, 60.1%. Moreover, the growth in the test on LOX IMVI melanoma was 36.6%; in the test with SK-MEL-28 melanoma it was 62.8%.

For `COc1ccc2cc(-c3nc4ccccc4s3)c(Cl)nc2c1OC`, the growth was 113% in the test with DU-145 prostate; 92.3% in the test with K-562 leukemia; 109% in the test on MALME-3M melanoma; 87.3% in the test with MDA-MB-231 breast; 104% with RXF 393 renal; 93.3% in the test on SF-268 CNS. For the same compound, the growth with SF-295 CNS is 108%; in the test with SF-539 CNS it was 99%; in the test on UACC-257 melanoma it was 109%; in the test with M14 melanoma, 102%; in the test on HCT-15 colon, 97%; in the test on HT29 colon, 104%. Further, the growth in the test with SNB-75 CNS was 82.1%; with SNB-19 CNS it was 93.9%; with U251 CNS, 107%; with PC-3 prostate, 92.6%; in the test on SK-MEL-5 melanoma, 92.9%; in the test on UACC-62 melanoma, 91.1%. Moreover, the growth in the test on LOX IMVI melanoma was 90.6%; in the test with SK-MEL-28 melanoma, 107%.

Turning to `CCN(CC)CCOc1cccc2c1C(=O)c1cccc(OCCN(CC)CC)c1C2=O`, the growth was 27.1% in the test with DU-145 prostate; 27.9% in the test with K-562 leukemia; 52% with MALME-3M melanoma; 42.4% in the test with MDA-MB-231 breast; 42.4% in the test on RXF 393 renal; 40.8% in the test with SF-268 CNS. Moreover, the growth in the test on SF-295 CNS was 32.5%; in the test on SF-539 CNS, 37.3%; in the test with UACC-257 melanoma it was 70.7%; in the test with M14 melanoma, 35.4%; in the test with HCT-15 colon, 57%; in the test with HT29 colon, 13.8%. Besides, the growth with SNB-75 CNS is 53.3%; in the test with SNB-19 CNS, 31.8%; with U251 CNS, 24.8%; with PC-3 prostate, 32.2%; in the test with SK-MEL-5 melanoma, 72%; in the test with UACC-62 melanoma it was 56.9%. Besides, the growth with LOX IMVI melanoma is 18.2%; in the test with SK-MEL-28 melanoma it was 82.5%.
